# Screens: PubChem BioAssay, several laboratories
# LANA-H2B inh – blockers of LANA interaction with H2A/H2B – biochemical, FP readout, HTS, primary screen. Protein LANA1 (Human herpesvirus 8 type P (isolate GK18)), Q9QR71. cell-free LANA-H2A/H2B peptide, fluorescence polarization. inhibition, % (test concentration not listed). actives 0.6% (n = 320,000); in the data active = inhibition mostly above about 10%, no sharp cut-off; inactive = mostly below about 6.7%
# MCL1-BIM inh – inhibitors of MCL1 binding to BIM-BH3, primary screen, biochemical, fluorescence polarization | inhibition, % at 10.9 µM | Induced myeloid leukemia cell differentiation protein Mcl-1 (Homo sapiens), Q07820 | AID 2057, 2009 | actives 0.68% (n = 320,000) | GST-MCL1 / FITC-Bim-BH3 fluorescence polarization;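 active = inhibition above the mean inhibition of all tested compounds plus 3 SD, set per campaign, cut at about 40% in these data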;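 note: 0% = DMSO wells and 100% = unlabeled Bim-BH3 peptide control; higher means more loss of mP so more displacement of Bim peptide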
# MEX-5 binding – MEX-5 zinc finger RNA-binding disruptors – biochemical, C. elegans, fluorescence polarization, MLPCN library, primary screen; activity score (negative = inhibition of binding), % at 10 µM; actives 0.38% (n = 300,000); MEX-5/FITC-TCR2 RNA binding; hits give low values; Zinc finger protein mex-5 (Caenorhabditis elegans), Q9XUB2;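 active = inhibition past about -25% in most replicates, and total fluorescence under double the plate's negative control median, limit read from the data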;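 note: 0% = DMSO and -100% = 5 µM competing unlabeled TCR2 RNA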
# CR mimetic SO – reduction of superoxide in aged yeast, primary screen, HTS | S. cerevisiae aged cells, superoxide DHE fluorescence; hits give low values | superoxide response (% of plate mean), % at 10 µM | actives 0.18% (n = 330,000);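 active = superoxide response under a set limit, about three screen SD below normal, cut at about 65% in these data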;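 note: yeast aged for seven days with compound at 30 °C before DHE staining; 100% = average MFI of all compound-treated wells on the plate with controls excluded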
# BCLXL inh – inhibitors of human Bcl-xL, primary screen, biochemical, fluorescence polarization, HTS; Bcl-2-like protein 1 (Homo sapiens), Q07817; GST-Bcl-xL / FITC-Bim BH3 peptide fluorescence polarization; inhibition, % at 10.9 µM; actives 0.7% (n = 320,000); AID 2129, 2009;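 active = inhibition above the mean of all tested compounds plus 3 SD, cutoff set per campaign, cut at about 30% in these data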;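 note: 0% = DMSO wells and 100% = unlabeled Bim-BH3 peptide competitor; inhibitors lower millipolarization by displacing the labeled peptide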
# GLD-1 TGE inh – GLD-1/TGE RNA complex disruptors, primary screen, biochemical, fluorescence polarization. Female germline-specific tumor suppressor gld-1 (Caenorhabditis elegans), Q17339. purified GLD-1 + fluorescein TGE RNA. inhibition, % at 5.96 µM. actives 0.44% (n = 320,000);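 active = percent inhibition above a per-plate cutoff, the plate mean of test compounds plus 3 SD, cut at about 30% in these data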;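 note: 0% = DMSO wells with GLD-1 and probe and 100% = wells lacking GLD-1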
# Target sequence (Q17339 whole entry, looked up): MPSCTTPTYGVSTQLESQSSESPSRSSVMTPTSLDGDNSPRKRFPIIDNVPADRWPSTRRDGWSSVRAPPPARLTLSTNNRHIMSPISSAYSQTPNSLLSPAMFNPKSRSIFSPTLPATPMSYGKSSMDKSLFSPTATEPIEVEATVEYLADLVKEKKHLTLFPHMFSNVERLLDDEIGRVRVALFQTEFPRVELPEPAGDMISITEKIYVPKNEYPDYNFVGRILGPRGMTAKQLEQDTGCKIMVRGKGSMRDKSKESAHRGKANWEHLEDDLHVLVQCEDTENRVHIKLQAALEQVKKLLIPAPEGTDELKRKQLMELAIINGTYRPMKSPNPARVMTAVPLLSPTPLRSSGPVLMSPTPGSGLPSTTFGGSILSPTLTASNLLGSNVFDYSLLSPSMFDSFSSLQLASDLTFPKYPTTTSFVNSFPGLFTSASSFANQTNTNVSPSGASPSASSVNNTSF
# BCLXL inh confirm – Bcl-xL inhibitors blocking Bim BH3 binding, confirmation, counter-screen for MCL1 inhibitor project, biochemical, fluorescence polarization; shares compounds with MCL1-BIM inh; GST-Bcl-xL / FITC-Bim BH3 peptide FP binding; inhibition, % at 10.9 µM; actives 54% (n = 1,700); AID 2166, 2009;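 active = inhibition above a cutoff equal to the mean inhibition of all tested compounds plus 3 SD, cut at about 30% in these data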;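 note: 0% = DMSO wells and 100% = unlabeled Bim BH3 control peptide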
# MCL1 inh confirm – inhibitors of MCL1 binding to BIM-BH3, confirmation, biochemical, fluorescence polarization, triplicate | inhibition, % at 10.9 µM | shares compounds with MCL1-BIM inh | actives 61% (n = 1,700) | AID 2168, 2009 | GST-MCL1 / FITC-Bim-BH3 fluorescence polarization;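 active = inhibition above the average of all tested compounds plus 3 SD, cut at about 40% in these data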;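 note: 0% = DMSO wells and 100% = unlabeled Bim-BH3 control peptide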
# Starred values were filed as active, the others as inactive; i = inactive; ? = inconclusive; / = no result shown; + = active, no number. Compounds with a hit are over-represented: about 1.9% of the library has one in this group of screens.
SMILES,LANA-H2B inh,MCL1-BIM inh,MEX-5 binding,CR mimetic SO,BCLXL inh,GLD-1 TGE inh,BCLXL inh confirm,MCL1 inh confirm
CCCCC1=CC2=C(c3ccco3)C(=O)C(C)(OC(=O)c3ccc(OC)cc3)C(=O)C2=CN1c1ccccc1 (stereo unspecified),0,50*,1,98,49*,44*,2,-10
O=C(COc1cccnc1[N+](=O)[O-])Nc1ncc(Cl)cc1Cl,-4,78*,/,132,64*,31,61*,98*
COc1ccc(C(CNC(=O)c2ccc(S(=O)(=O)N3CCCC3)cc2)N(C)C)cc1OC (stereo unspecified),-1,-2,2,99,-2,1,/,/
O=C(CNC(=O)c1cccc([N+](=O)[O-])c1)NC1CCCc2ccccc21 (stereo unspecified),-1,1,/,89,3,-1,/,/
COC(=O)C1CSc2[nH]c(=O)sc2C1c1ccccc1 (stereo unspecified),7,119*,-57*,100,107*,84*,88*,109*
Clc1ccc(C2=CC(c3ccco3)n3ncnc3N2)cc1 (stereo unspecified),7,+,-91*,99,189*,141*,51*,76*
CC(Cc1ccccc1)N1C(=O)c2cccc([N+](=O)[O-])c2C1=O (stereo unspecified),5,169*,-2,78,146*,180*,7,-2
Cc1c(Cl)cccc1NS(=O)(=O)c1ccc2c(c1)C1C=CCC1C(c1ccc(C(=O)O)cc1)N2 (stereo unspecified),4,61*,/,99,39*,13,29,74*
CN(C)C(=O)N1CCN(C(=O)N2CCOCC2)CC1,-2,139*,1,78,158*,101*,3,7
Cc1ccc(NC(=O)COC(=O)C2(CC(=O)NC(C)C)CCCC2)cc1C,-6,/,/,113,/,6,/,/
CCOc1ccc(N/C(=C(/C(Cl)=C(Cl)Cl)[N+](=O)[O-])n2cncn2)cc1,4,93*,-49*,116,92*,55*,121*,156*
COc1ccc(-c2cc(C(F)(F)F)c3c(N)c(C(=O)NCCSC)sc3n2)cc1,6,78*,?,98,80*,58*,81*,85*
COc1ccc(S(=O)(=O)c2c(N)n(Cc3ccco3)c3nc4ccccc4nc23)cc1,3,105*,-2,105,101*,117*,22,31
O=C(CNC(=O)c1ccccc1Br)N/N=C\c1cc([N+](=O)[O-])cc(Br)c1O,-2,42*,-5,118,9,0,8,36
Cc1ccc2c(c1)NC(=O)c1cccnc1N2,-1,15,-2,102,7,2,/,/
CCCNc1c(F)c(F)c2c(C)c3ccccc3nc2c1F,-1,125*,-29*,110,114*,83*,106*,123*
Cc1ccsc1C(=O)OCC(=O)c1cc(C)n(C)c1C,0,/,/,93,/,2,/,/
O=C(COC(=O)c1ccc2ncsc2c1)Nc1cc([N+](=O)[O-])ccc1Cl,1,42*,/,93,-8,-3,-6,-18
CCc1c(C(=O)NC(C)C2CCCO2)csc1C (stereo unspecified),0,-5,0,95,0,9,/,/
C=CCN1C=C2C(=O)C(C)(OC(=O)c3ccc(OC)cc3)C(=O)C(c3ccco3)=C2C=C1CCCC (stereo unspecified),2,71*,-5,103,67*,54*,41*,62*
COC(=O)c1ccc(CNC(=O)COC(=O)/C=C/c2cc(OC)c(OC)c(OC)c2)cc1,4,/,/,121,/,6,/,/
CCc1cc(C(=O)Nc2ccc(OC)nc2)sc1C,/,118*,-58*,100,111*,85*,108*,130*
O=c1nc2s/c(=C\c3ccco3)c(=O)n2nc1Cc1ccc(F)cc1,-1,53*,0,114,13,-4,27,68*
COc1ccc(Cl)cc1NC(=O)CN1C(=O)NC(Cc2c[nH]c3ccccc23)C1=O (stereo unspecified),1,/,/,109,/,2,/,/
COc1ccc(C(CNC(=O)c2ccc(Cl)c(NC(=O)c3cccs3)c2)N2CCCC2)cc1 (stereo unspecified),-1,4,-1,95,-1,-2,/,/
SMILES,LANA-H2B inh,MCL1-BIM inh,MEX-5 binding,CR mimetic SO,BCLXL inh,GLD-1 TGE inh,BCLXL inh confirm,MCL1 inh confirm
COc1ccc(NC(=O)c2c3c(nc4ccccc24)CCC3)cc1S(=O)(=O)N1CCOCC1,4,50*,-7,103,10,4,15,45*
COc1ccccc1C1CC(=O)Oc2ccc(C(C)(C)C)cc21 (stereo unspecified),/,/,/,99,/,/,/,/
O=C(Cn1cnc2ccccc21)N/N=C/c1cccnc1,-4,-6,0,99,1,-1,/,/
C=CCOC(=O)C1=C(C)Nc2ncnn2C1c1cc(Br)ccc1F (stereo unspecified),-1,6,2,97,6,1,/,/
Cc1cc2cc(C=C(C#N)C#N)c(Cl)nc2cc1C,7,+,-3,98,193*,163*,27,27
C=CC1=C2C=C(C3CC3)N(CC3CC3)C=C2C(=O)C(C)(OC(=O)c2ccco2)C1=O (stereo unspecified),4,22,-9,87,24,15,/,/
O=S(=O)(/N=C(/Nc1cccc2ccccc12)c1ccccc1)c1ccc(F)cc1,0,1,1,86,3,8,/,/
CCOC(=O)c1sc2ncn(CC(=O)Nc3cc(C)on3)c(=O)c2c1C,/,-3,/,114,-1,-12,/,/
CC1(C)c2ccccc2N2CC(=O)N(CC(N)=O)C21C (stereo unspecified),-58,106*,8,91,97*,85*,75*,103*
CCN1CCc2c(sc(N)c2C#N)C1,-6,59*,-8,89,58*,-52,47*,40*
O=C(Nc1nc(-c2ccco2)c(-c2ccco2)s1)c1cnccn1,-4,102*,-1,115,33*,14,16,27
CC(Sc1nnc(C(C)Oc2ccccc2F)o1)C(=O)NCc1ccc2c(c1)OCO2 (stereo unspecified),-9,7,/,90,2,4,/,/
